Screening results (PubChem BioAssay)
Pol iota inh – DNA polymerase iota (human) inhibition. Q9UNA4. Pol iota fluorescent replication assay, 10 min. Potency, µM (top dose mostly 115 µM), most hits filed as inhibitors. 1% of 390,000 active. AID 588590
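Pol iota at 10 nM preincubated 15 min with compounds at room temperature; reaction started with fluorescent substrate, 50 nM final. Fluorescence read kinetically at 0 and 10 min; buffer-only wells as negative control.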
Pol eta inh – inhibitors of human DNA polymerase eta; recombinant Pol eta, fluorescent DNA replication assay; AID 588591; 1.2% of 390,000 active; Potency, µM (doses to about 114 µM), hits mostly inhibitors; Q9Y253
Target sequence (Q9Y253 whole entry, looked up): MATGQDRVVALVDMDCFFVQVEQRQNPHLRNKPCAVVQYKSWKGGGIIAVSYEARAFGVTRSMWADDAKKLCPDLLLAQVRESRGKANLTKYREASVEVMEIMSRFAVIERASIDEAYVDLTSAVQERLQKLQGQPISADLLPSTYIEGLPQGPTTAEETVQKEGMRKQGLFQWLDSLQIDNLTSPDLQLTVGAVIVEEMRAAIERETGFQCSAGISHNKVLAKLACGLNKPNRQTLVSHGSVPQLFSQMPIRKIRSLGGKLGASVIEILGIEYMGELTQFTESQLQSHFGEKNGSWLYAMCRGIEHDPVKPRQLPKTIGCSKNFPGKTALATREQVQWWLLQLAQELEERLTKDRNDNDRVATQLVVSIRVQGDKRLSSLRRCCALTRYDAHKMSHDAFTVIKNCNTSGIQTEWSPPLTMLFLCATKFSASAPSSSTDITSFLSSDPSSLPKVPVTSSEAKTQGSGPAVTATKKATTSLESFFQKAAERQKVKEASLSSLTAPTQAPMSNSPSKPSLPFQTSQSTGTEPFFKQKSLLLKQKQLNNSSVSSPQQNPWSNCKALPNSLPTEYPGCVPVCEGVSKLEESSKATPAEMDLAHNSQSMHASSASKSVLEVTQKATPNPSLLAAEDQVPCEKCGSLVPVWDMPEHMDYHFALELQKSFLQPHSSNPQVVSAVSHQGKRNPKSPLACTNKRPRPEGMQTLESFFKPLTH
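Fluorescent replication assay: 50 nM final substrate added after a 15 min room-temperature compound preincubation with 10 nM enzyme. Signal taken at 0 min and again at 10 min.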
FEN1 inh – inhibitors of human flap endonuclease 1 | 0.35% of 390,000 active | Recombinant FEN1 flap cleavage, fluorescence, 15 min | AID 588795 | Potency, µM (doses to about 114 µM), hits mostly inhibitors; also: nearly all actives have a fitted effect of over 65% in size
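Steps: FEN1 (10 nM) dispensed; compound added by pin tool; 15 min at room temperature; substrate added to 50 nM final; reads at 0 min and 15 min; data normalized and fitted (four-parameter Hill).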
Tb PGK inh – T. brucei PGK inhibition; PGK/GAPDH coupled, Kinase-Glo luminescence, 60 min; Potency, µM (highest dose often 57.5 µM), actives largely listed as inhibitors; 0.043% of 380,000 active; AID 602233; also: nearly all actives have a fitted effect of over 60% in size
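Recombinant glycosomal PGK reaction used 1,3-bisphosphoglycerate generated in-well by GAPDH (100nM final) in 100mM TEA pH 7.6, 5mM MgCl2, 0.01% Tween-20. After 60 minutes at room temperature, ATP was read by Kinase-Glo Plus luminescence end-point.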
Pol beta inh – DNA polymerase beta (human) inhibition; 1.3% of 340,000 active; Potency, µM (top dose mostly 114 µM), usual class: inhibitors; AID 485314; P06746; Pol beta primer extension/strand displacement, fluorescence kinetic
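Homogeneous kinetic assay of primer extension and strand displacement by 10 nM Pol beta, preincubated 15 min at room temperature with compound before 50 nM substrate (final) was added. Read at 0 and 10 min; four-parameter Hill fit.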
POLK inh – blocks human DNA polymerase kappa activity; purified Pol kappa, fluorescent DNA synthesis assay, 10 min; 0.53% of 400,000 active; Potency, µM (top dose mostly 107 µM), usual class: inhibitors; AID 588579; Q9UBT6
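Here, compound and 10 nM enzyme are combined for 15 min at room temperature; adding 50 nM substrate (final) starts DNA synthesis, tracked by fluorescence at 0 and 10 min against buffer-only wells.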
Large screens that a line does not name were inactive. Only some compounds are listed: those with a hit (about 2.4% of all), similar ones and a draw of the others. Calls follow the shape of the dose curve; as a rule, active = well fitted curve in the direction sought with a large enough effect; inconclusive = small, poorly fitted or top-dose-only effect, or another doubt; inactive = no such curve, though single readings can be large; an effect the other way counts as inactive or inconclusive.

O=C(CCc1nc2sc3c(c2c(=O)[nH]1)CCCC3)NCCc1ccccc1	Pol iota inh 50µM, Pol eta inh inconclusive, POLK inh inconclusive (no result: Pol beta inh)
O=c1c(O[C@@H]2O[C@H](CO)[C@@H](O)[C@H](O)[C@H]2O)c(-c2ccc(O)c(O)c2)oc2cc(O)cc(O)c12	Pol beta inh 1.8µM (no result: Pol iota inh, Pol eta inh, FEN1 inh, Tb PGK inh, POLK inh)
O=C(Nc1nc(-c2ccccc2)cs1)c1ccccc1NS(=O)(=O)c1ccc(F)cc1	Pol eta inh 50µM, Pol beta inh 45µM
Cc1nc(N=Nc2cc(S(=O)(=O)O)c3cc([N+](=O)[O-])cc(S(=O)(=O)O)c3c2)c(COP(=O)(O)O)c(C=O)c1O	Pol iota inh 5µM, Pol eta inh 0.63µM, FEN1 inh 7.5µM, Pol beta inh 2.8µM, POLK inh 9.5µM (no result: Tb PGK inh)
CCCN1CNc2c(c(=O)[nH]c(=S)n2CCc2cc(OC)ccc2OC)C1	none (no result: Pol eta inh, Tb PGK inh, Pol beta inh)
CC(=O)c1cccc(S(=O)(=O)NC(C)C2CC3CCC2C3)c1 (configuration not stated)	Pol iota inh inconclusive, Pol eta inh inconclusive, Pol beta inh 22.4µM
Nc1cc(=O)[nH]c2c1CCC2	none (no result: Pol eta inh, Tb PGK inh, Pol beta inh)
CC(C)(C)n1ncc2c(=O)n(Cc3ccc(F)c(F)c3F)cnc21	none (no result: Pol eta inh, Tb PGK inh, Pol beta inh)
Oc1cccc(/C=N/N(Cc2ccccc2)c2ccccc2)c1	none
COC(=O)/C=C1\SC(=Nc2ccc(OC)cc2)NC1=O	none
CCc1ccc(-c2nc3c(c(SCc4ccc(F)cc4)n2)Cc2c(CO)cnc(C)c2O3)cc1	none
Cc1c(Cc2ccccc2)c(=O)oc2c(C)c(OCC(=O)N[C@@H](Cc3ccccc3)C(=O)O)ccc12	Pol eta inh 50µM, Pol beta inh 50µM
COc1cc(/C=N/Nc2ccc(S(N)(=O)=O)cc2[N+](=O)[O-])cc(OC)c1O	Pol iota inh 40µM, Pol eta inh inconclusive, Pol beta inh inconclusive
COc1ccccc1CNC(=O)CCNS(=O)(=O)c1ccc2[nH]c(=O)oc2c1	Pol eta inh 79.4µM, Pol beta inh inconclusive
Nc1nc(-c2cc(O)ccc2[N+](=O)[O-])cc(-c2ccccc2)c1[N+](=O)[O-]	Pol iota inh inconclusive, Pol eta inh 89µM, FEN1 inh inconclusive
CC1=CC(C)(C)N2C(=O)C(=Nc3ccc(O)cc3)c3cccc1c32	Pol iota inh 7.9µM, Pol eta inh 20µM, FEN1 inh inconclusive
Cc1ccc(NC(=O)CN2C(=O)c3ccccc3Sc3ccc(C(=O)N4CCCC4)cc32)cc1	Pol iota inh 71µM, Pol eta inh inconclusive, Pol beta inh inconclusive
Cn1nnnc1SCCCNCc1cc(Br)ccc1OCc1ccccc1F	Pol beta inh inconclusive
CC(C)CC(NC(=O)/C(=C\c1ccco1)NC(=O)c1ccco1)C(=O)O (configuration not stated)	none
Cc1nc2oc3c(NCc4ccccc4)ncnc3c2c2c1COC(C)(C)C2	Pol eta inh 14µM
Cc1nc2nc(C)n(-c3ccccc3)c2s1	Pol iota inh inconclusive, Pol eta inh 14µM
O=C(CSc1nc(=O)n(Cc2ccccn2)c2c1CCC2)Nc1ccccc1	none
O=C(CSc1nc(=O)n2cc(Cl)ccc2n1)Nc1ccc2c(c1)OCO2	Pol iota inh inconclusive, Pol eta inh 20µM, FEN1 inh inconclusive (no result: Pol beta inh)
O=C(COc1ccccc1F)Nc1ccc(-c2nc3ccccc3s2)cc1	Pol beta inh 45µM
O=C(COc1ccccc1F)OCc1cc(=O)n2nc(-c3cccs3)sc2n1	Pol iota inh inconclusive, Pol beta inh 32µM
COc1cccc2c1C(=O)c1c(O)c3c(c(O)c1C2=O)C[C@@](O)(C(=O)CO)C[C@@H]3O[C@H]1C[C@H](N)[C@@H](O)[C@H](C)O1	Pol iota inh 40µM, Pol eta inh inconclusive, FEN1 inh inconclusive, POLK inh inconclusive (no result: Pol beta inh)
O=C(Cn1cc(C(=O)C(F)(F)F)c2ccccc21)N1CCCCCC1	none
O=C(O)C1CCCCC1C(=O)Nc1nc(-c2ccc(Cl)s2)cs1 (configuration not stated)	Pol iota inh inconclusive, Pol eta inh 44.7µM, Pol beta inh 15.8µM, POLK inh inconclusive
Cc1cccc(-n2cnc3c(c2=O)c2nc4ccccc4nc2n3Cc2ccco2)c1	Pol iota inh inconclusive, Pol eta inh inconclusive, Pol beta inh 40µM
C/C=C\C(=O)Nc1cccc(C2=NOC3(C2)C[C@@H](C(N)=O)N(C(=O)C2(C)CC2)C3)c1 (some centres not stated)	none
Cc1ccc(-c2cc(C(=O)NC3=NCCS3)c3cc(Br)ccc3n2)o1	Pol beta inh 79µM (no result: Pol iota inh, Pol eta inh, FEN1 inh, Tb PGK inh, POLK inh)
CCCC[n+]1ccn(C2=C([O-])c3ccccc3C(=O)/C2=N\S(=O)(=O)c2ccccc2)c1	none
CC1(C)CC(=O)c2cc(C(=O)Nc3cccc4ccccc34)c(=O)[nH]c2C1	FEN1 inh inconclusive (no result: Pol eta inh, Tb PGK inh, Pol beta inh)
CC[C@H](C)[C@H](N)C(=O)N[C@H]1CCC(=O)NCC(C(=O)N[C@@H](Cc2ccc(O)cc2)C(=O)N[C@@H](CCCNC(=N)N)C(=O)N[C@@H](CC(C)C)C(=O)N[C@@H](CCCNC(=N)N)C(=O)N[C@@H](Cc2ccc(O)cc2)C(N)=O)NC(=O)[C@@H]2CCCN2C(=O)[C@@H](NC(=O)[C@@H](N)[C@@H](C)CC)CCC(=O)NCC(C(=O)N[C@@H](Cc2ccc(O)cc2)C(=O)N[C@@H](CCCNC(=N)N)C(=O)N[C@@H](CC(C)C)C(=O)N[C@@H](CCCNC(=N)N)C(=O)N[C@@H](Cc2ccc(O)cc2)C(N)=O)NC(=O)[C@@H]2CCCN2C1=O (some centres not stated)	none (no result: Pol iota inh, Pol eta inh, FEN1 inh, Tb PGK inh, Pol beta inh)
CC1CC1C(=O)OCC(=O)Nc1ncc(Cl)cc1Cl (configuration not stated)	Pol iota inh 14µM, Pol eta inh 28µM, POLK inh inconclusive (no result: Pol beta inh)
COc1ccccc1CN(Cc1cc2cc3c(cc2[nH]c1=O)OCCO3)Cc1nnnn1Cc1ccco1	Pol iota inh inconclusive, Pol eta inh 32µM, FEN1 inh inconclusive, Pol beta inh 14µM, POLK inh inconclusive
c1cnc2[nH]ccc2c1	none (no result: Pol eta inh, Tb PGK inh, Pol beta inh)
CC(C)Sc1nnc(NC(=O)c2ccco2)s1	Pol iota inh inconclusive, Pol eta inh 89.1µM
O=C(/C=C/C#Cc1cccc(NS(=O)(=O)c2ccccc2)c1)NO	none (no result: Pol iota inh, Pol eta inh, FEN1 inh, Tb PGK inh, Pol beta inh)
CCOC(=O)c1cnc(Cc2ccccc2)[nH]c1=O	none
O=C(Nc1cc(Cl)cc(Cl)c1)c1coc(=O)c(Br)c1	Pol iota inh 28µM, Pol eta inh inconclusive, FEN1 inh inconclusive, Pol beta inh 28µM, POLK inh 79µM
CCCN(CCC)S(=O)(=O)c1ccc2c(c1)N(CC(=O)NC(C)c1ccccc1)C(=O)CS2 (configuration not stated)	none
COc1ccc(NC(=O)C2CCCO2)cc1 (configuration not stated)	none
C=C1C=C(C)n2ncc(C(=O)N(CCc3ccccc3)Cc3ccccc3)c2N1	none (no result: Pol eta inh, Tb PGK inh, Pol beta inh)
CSCC[C@H](NC(=O)[C@H](CC(C)C)NC(=O)[C@H](CO)NC(=O)[C@H](CCC(=O)O)NC(=O)[C@H](CC(C)C)NC(=O)[C@H](Cc1ccc(O)cc1)NC(=O)[C@H](CCCCN)NC(=O)[C@H](CCCCN)NC(=O)[C@H](C)NC(=O)[C@H](CO)NC(=O)[C@H](CC(C)C)NC(=O)[C@H](CCC(N)=O)NC(=O)CNC(=O)[C@H](CC(C)C)NC(=O)[C@H](CC(C)C)NC(=O)[C@H](CCCCN)NC(=O)[C@H](CO)NC(=O)[C@H](Cc1ccccc1)NC(=O)[C@H](CC(=O)O)NC(=O)[C@H](CO)NC(=O)[C@@H](NC(=O)[C@H](Cc1ccccc1)NC(=O)[C@@H](NC(=O)CNC(=O)[C@H](CC(=O)O)NC(=O)[C@H](C)NC(=O)[C@@H](N)Cc1cnc[nH]1)C(C)C)[C@@H](C)O)C(N)=O	none (no result: Pol iota inh, Pol eta inh, FEN1 inh, Tb PGK inh, Pol beta inh)
O=C(Nc1ccc2oc(-c3ccccc3F)nc2c1)c1ccc([N+](=O)[O-])o1	Pol iota inh inconclusive, Pol beta inh 11µM
Cc1nc2c(C(=O)NCc3ccccc3)cnn2c(C)c1Cc1ccc(F)cc1	none
COc1cc(/C=C\c2ccc(OC)cc2OC)cc(OC)c1	none (no result: Pol iota inh, Pol eta inh, FEN1 inh, Tb PGK inh, Pol beta inh)
O=C(NCCCN1CCOCC1)C(=O)N/N=C/c1c(Cl)cccc1Cl	none
O=C1C[C@@H](c2ccccc2)Oc2cc(O)cc(O)c21	none (no result: Pol beta inh)
